In the supplement of paper PMC10646978:
± gives the standard deviation.

Columns and labels:
Conditions in all cases: modulator concentration 10 µM
[1] = tested on: RAW-Dual (murine macrophage reporter line); test: NF-kB reporter (SEAP) activity fold change vs agonist alone; higher = enhanced NF-kB activity
Summary of the method: (§1)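 In 384-well plates holding 50 000 RAW-Dual murine macrophage reporter cells per well, compound at 10 μM final was pre-incubated for 1 hour at 37 °C, after which a PRR agonist was added overnight. Supernatant SEAP read with QUANTI-Blue at 620 nm absorbance reported NF-κB, and Lucia luciferase read with QUANTI-Luc luminescence reported IRF. Fold change values come from dividing each reporter signal by the mean of agonist-only control wells on the same plate, averaged over replicate plates with propagated errors.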

[2] = tested on: RAW-Dual (murine macrophage reporter line); test: IRF reporter (Lucia luciferase) activity fold change vs agonist alone; higher = enhanced IRF activity
Summary of the method: as §1

[3] = tested on: RAW-Dual (murine macrophage reporter line); test: viability score (confluency relative to resting cells, overnight) (fraction); higher = more viable, active = viable (0.7 or more)
Summary of the method: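 RAW-Dual macrophages in 384-well plates were treated overnight with compound at 10 μM final. IncuCyte imaging recorded confluency, and IncuCyte software built two confluency masks across every imaged well. The viability score expresses confluency relative to resting cells and was judged against a cutoff, which a compound met only if both masks exceeded 70% of resting cells.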

[4] = agonist: CpG ODN 1826 0.5 ug/mL

Structure (SMILES): Cc1cc2c(s1)Nc1ccccc1N=C2N1CCN(C)CC1
- NF-kB reporter [1, 4]: 0.278 ± 0.057
- NF-kB reporter ([1]; agonist: LPS 0.1 ug/mL): 1.03 ± 0.36
- NF-kB reporter ([1]; agonist: MPLA […]): 0.929 ± 0.056
- IRF reporter ([2]; agonist: 3'3'-cGAMP 10 ug/mL): 0.819 ± 0.049
- IRF reporter ([2]; agonist: LPS 0.1 ug/mL): 1.16 ± 0.37
- IRF reporter ([2]; agonist: MPLA […]): 0.974 ± 0.075
- viability score [3]: 1 (active)

Structure (SMILES): COc1ccc(N2CC(C(=O)NCc3ccccc3C(F)(F)F)CC2=O)cc1 (stereo unspecified)
- NF-kB reporter [1, 4]: 1 ± 0.11
- NF-kB reporter ([1]; agonist: LPS 0.1 ug/mL): 1.07 ± 0.085
- NF-kB reporter ([1]; agonist: MPLA […]): 0.935 ± 0.041
- IRF reporter ([2]; agonist: 3'3'-cGAMP 10 ug/mL): 1.03 ± 0.051
- IRF reporter ([2]; agonist: LPS 0.1 ug/mL): 1.2 ± 0.1
- IRF reporter ([2]; agonist: MPLA […]): 1.14 ± 0.29
- viability score [3]: 1 (active)

Structure (SMILES): CC(C)c1ccc(OCC(=O)NCc2nnc3n2CCC(C(F)(F)F)C3)cc1 (stereo unspecified)
- NF-kB reporter [1, 4]: 1.24 ± 0.094
- NF-kB reporter ([1]; agonist: LPS 0.1 ug/mL): 1.05 ± 0.08
- NF-kB reporter ([1]; agonist: MPLA […]): 0.988 ± 0.06
- IRF reporter ([2]; agonist: 3'3'-cGAMP 10 ug/mL): 0.99 ± 0.074
- IRF reporter ([2]; agonist: LPS 0.1 ug/mL): 1.1 ± 0.075
- IRF reporter ([2]; agonist: MPLA […]): 1.05 ± 0.13
- viability score [3]: 0.996 (active)

Structure (SMILES): CS(=O)(=O)C1CC2CCC(C1)N2C(=O)c1cccc(Oc2ccc(F)cc2)c1 (stereo unspecified)
- NF-kB reporter [1, 4]: 1.07 ± 0.09
- NF-kB reporter ([1]; agonist: LPS 0.1 ug/mL): 1.13 ± 0.097
- NF-kB reporter ([1]; agonist: MPLA […]): 1.06 ± 0.15
- IRF reporter ([2]; agonist: 3'3'-cGAMP 10 ug/mL): 0.94 ± 0.048
- IRF reporter ([2]; agonist: LPS 0.1 ug/mL): 1.2 ± 0.085
- IRF reporter ([2]; agonist: MPLA […]): 1.33 ± 0.17
- viability score [3]: 0.99 (active)

Structure (SMILES): COc1ccc(-c2nc3c4cnn(-c5ccc(C)cc5C)c4ncn3n2)c(O)c1
- NF-kB reporter [1, 4]: 1.03 ± 0.058
- NF-kB reporter ([1]; agonist: LPS 0.1 ug/mL): 1.1 ± 0.086
- NF-kB reporter ([1]; agonist: MPLA […]): 0.991 ± 0.11
- IRF reporter ([2]; agonist: 3'3'-cGAMP 10 ug/mL): 1.05 ± 0.059
- IRF reporter ([2]; agonist: LPS 0.1 ug/mL): 1.25 ± 0.14
- IRF reporter ([2]; agonist: MPLA […]): 1.09 ± 0.27
- viability score [3]: 1 (active)

Structure (SMILES): CCCCCOC(=O)COc1ccc(S(=O)(=O)c2ccc(OCC(=O)OCCCCC)cc2)cc1
- NF-kB reporter [1, 4]: 0.959 ± 0.079
- NF-kB reporter ([1]; agonist: LPS 0.1 ug/mL): 0.964 ± 0.094
- NF-kB reporter ([1]; agonist: MPLA […]): 1.12 ± 0.14
- IRF reporter ([2]; agonist: 3'3'-cGAMP 10 ug/mL): 1.02 ± 0.032
- IRF reporter ([2]; agonist: LPS 0.1 ug/mL): 1.33 ± 0.21
- IRF reporter ([2]; agonist: MPLA […]): 1.61 ± 0.25
- viability score [3]: 1.03 (active)

Structure (SMILES): CCC(C(=O)Nc1cc(Cl)cc(Cl)c1)c1ccccc1 (stereo unspecified)
- NF-kB reporter [1, 4]: 0.851 ± 0.05
- NF-kB reporter ([1]; agonist: LPS 0.1 ug/mL): 1.16 ± 0.098
- NF-kB reporter ([1]; agonist: MPLA […]): 1.11 ± 0.045
- IRF reporter ([2]; agonist: 3'3'-cGAMP 10 ug/mL): 1.09 ± 0.083
- IRF reporter ([2]; agonist: LPS 0.1 ug/mL): 1.11 ± 0.062
- IRF reporter ([2]; agonist: MPLA […]): 0.97 ± 0.12
- viability score [3]: 0.991 (active)

Structure (SMILES): Cc1sc2ncnc(Nc3ccc(F)cc3)c2c1C
- NF-kB reporter [1, 4]: 0.813 ± 0.035
- NF-kB reporter ([1]; agonist: LPS 0.1 ug/mL): 0.948 ± 0.11
- NF-kB reporter ([1]; agonist: MPLA […]): 1.22 ± 0.071
- IRF reporter ([2]; agonist: 3'3'-cGAMP 10 ug/mL): 0.739 ± 0.034
- IRF reporter ([2]; agonist: LPS 0.1 ug/mL): 0.935 ± 0.19
- IRF reporter ([2]; agonist: MPLA […]): 1.07 ± 0.27
- viability score [3]: 0.981 (active)

Structure (SMILES): CCC(=O)Nc1ccc(N2CCCCC2)c(Cl)c1
- NF-kB reporter [1, 4]: 1.1 ± 0.23
- NF-kB reporter ([1]; agonist: LPS 0.1 ug/mL): 1.14 ± 0.091
- NF-kB reporter ([1]; agonist: MPLA […]): 1.04 ± 0.1
- IRF reporter ([2]; agonist: 3'3'-cGAMP 10 ug/mL): 0.773 ± 0.026
- IRF reporter ([2]; agonist: LPS 0.1 ug/mL): 1.41 ± 0.18
- IRF reporter ([2]; agonist: MPLA […]): 1.38 ± 0.28
- viability score [3]: 0.992 (active)

Structure (SMILES): CC(C)(O)CNc1nc(Nc2ccnc(C(F)(F)F)c2)nc(-c2cccc(C(F)(F)F)n2)n1
- NF-kB reporter [1, 4]: 1.13 ± 0.37
- NF-kB reporter ([1]; agonist: LPS 0.1 ug/mL): 1.19 ± 0.079
- NF-kB reporter ([1]; agonist: MPLA […]): 1.12 ± 0.087
- IRF reporter ([2]; agonist: 3'3'-cGAMP 10 ug/mL): 1.01 ± 0.053
- IRF reporter ([2]; agonist: LPS 0.1 ug/mL): 1.3 ± 0.19
- IRF reporter ([2]; agonist: MPLA […]): 1.54 ± 0.15
- viability score [3]: 0.999 (active)

Structure (SMILES): CC(=O)n1cc(C=C(C)[N+](=O)[O-])c2ccccc21
- NF-kB reporter [1, 4]: 1.07 ± 0.091
- NF-kB reporter ([1]; agonist: LPS 0.1 ug/mL): 0.607 ± 0.079
- NF-kB reporter ([1]; agonist: MPLA […]): 0.419 ± 0.055
- IRF reporter ([2]; agonist: 3'3'-cGAMP 10 ug/mL): 0.445 ± 0.015
- IRF reporter ([2]; agonist: LPS 0.1 ug/mL): 0.297 ± 0.11
- IRF reporter ([2]; agonist: MPLA […]): 0.183 ± 0.067
- viability score [3]: 0.861 (active)

Structure (SMILES): Cc1ccc(NS(=O)(=O)c2cc3c4c(cccc4c2)C(=O)NC3=O)cc1C
- NF-kB reporter [1, 4]: 0.535 ± 0.034
- NF-kB reporter ([1]; agonist: LPS 0.1 ug/mL): 0.381 ± 0.03
- NF-kB reporter ([1]; agonist: MPLA […]): 0.875 ± 0.025
- IRF reporter ([2]; agonist: 3'3'-cGAMP 10 ug/mL): 0.532 ± 0.033
- IRF reporter ([2]; agonist: LPS 0.1 ug/mL): 0.908 ± 0.092
- IRF reporter ([2]; agonist: MPLA […]): 0.815 ± 0.14
- viability score [3]: 0.802 (active)

Structure (SMILES): Clc1cccc(OCCCOc2cccc3cccnc23)c1
- NF-kB reporter [1, 4]: 0.586 ± 0.046
- NF-kB reporter ([1]; agonist: LPS 0.1 ug/mL): 1.13 ± 0.091
- NF-kB reporter ([1]; agonist: MPLA […]): 1.53 ± 0.17
- IRF reporter ([2]; agonist: 3'3'-cGAMP 10 ug/mL): 0.948 ± 0.11
- IRF reporter ([2]; agonist: LPS 0.1 ug/mL): 1.18 ± 0.083
- IRF reporter ([2]; agonist: MPLA […]): 2.83 ± 0.56
- viability score [3]: 0.818 (active)
